Data on 1 sequence can be found in article PMC7862700, “An all-to-all approach to the identification of sequence-specific readers for epigenetic DNA modifications on cytosine”.

Common to all, as to experiment: DAPPL (digital affinity profiling via proximity ligation, sequencing); 10 mM Tris-HCl pH 7.5, 50 mM NaCl, 1 mM DTT, 4% glycerol, room temperature, 30 min; GST-TFs on glutathione beads, 16-mer random dsDNA library, 0.1% formaldehyde crosslink after washing; high values mean tight binding
In one assay the target is T1, FLI1 (Homo sapiens, UniProt Q01543 1-452).
T1 sequence: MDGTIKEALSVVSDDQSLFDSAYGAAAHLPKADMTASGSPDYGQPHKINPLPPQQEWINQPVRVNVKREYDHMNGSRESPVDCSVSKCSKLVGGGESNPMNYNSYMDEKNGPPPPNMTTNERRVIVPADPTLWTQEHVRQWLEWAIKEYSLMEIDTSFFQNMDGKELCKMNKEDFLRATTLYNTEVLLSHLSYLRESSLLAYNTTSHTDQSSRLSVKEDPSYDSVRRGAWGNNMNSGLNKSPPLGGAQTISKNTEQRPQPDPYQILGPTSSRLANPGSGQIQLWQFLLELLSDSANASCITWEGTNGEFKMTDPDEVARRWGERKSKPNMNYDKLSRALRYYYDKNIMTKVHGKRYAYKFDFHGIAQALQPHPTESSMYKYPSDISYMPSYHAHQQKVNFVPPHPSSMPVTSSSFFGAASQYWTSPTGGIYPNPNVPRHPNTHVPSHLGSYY
The note with it: protein: recombinant; tags: N-terminal GST; dsDNA, one strand shown. The method, boiled down: (§1)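 After expression in yeast as GST fusions, human transcription factors were bound to glutathione beads, DNA-barcoded and mixed with a tag-only sample. The pools were incubated with 200 nmole of a 16-mer random double-stranded DNA library in Tris/NaCl/DTT/glycerol buffer (30 min, room temperature), washed and crosslinked with 0.1% formaldehyde. Proximity ligation with BsaI/T4 ligase ran for 1 h at 37 °C, before PCR amplification and sequencing on an Illumina NextSeq500. Binding signal is a hexamer's read frequency for a factor divided by its frequency for the tag-only sample.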

The target of another assay is T2, ELK1 (Homo sapiens, UniProt P19419 1-428).
T2 sequence: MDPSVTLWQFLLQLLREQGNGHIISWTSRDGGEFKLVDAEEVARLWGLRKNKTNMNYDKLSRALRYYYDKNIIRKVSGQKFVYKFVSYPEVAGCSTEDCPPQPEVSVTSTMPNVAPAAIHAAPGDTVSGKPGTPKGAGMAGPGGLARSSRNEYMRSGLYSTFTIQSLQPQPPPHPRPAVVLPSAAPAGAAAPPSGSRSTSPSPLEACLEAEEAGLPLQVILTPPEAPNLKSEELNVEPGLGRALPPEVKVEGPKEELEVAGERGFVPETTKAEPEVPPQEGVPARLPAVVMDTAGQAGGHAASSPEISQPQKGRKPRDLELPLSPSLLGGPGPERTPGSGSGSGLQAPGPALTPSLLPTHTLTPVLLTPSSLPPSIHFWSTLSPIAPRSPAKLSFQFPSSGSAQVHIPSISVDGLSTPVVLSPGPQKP
The note with it: protein: recombinant; tags: N-terminal GST; dsDNA, one strand shown. The method, boiled down:
as §1

Another assay concerns the target T3, GABPA (Homo sapiens, UniProt Q06546 1-454).
T3 sequence: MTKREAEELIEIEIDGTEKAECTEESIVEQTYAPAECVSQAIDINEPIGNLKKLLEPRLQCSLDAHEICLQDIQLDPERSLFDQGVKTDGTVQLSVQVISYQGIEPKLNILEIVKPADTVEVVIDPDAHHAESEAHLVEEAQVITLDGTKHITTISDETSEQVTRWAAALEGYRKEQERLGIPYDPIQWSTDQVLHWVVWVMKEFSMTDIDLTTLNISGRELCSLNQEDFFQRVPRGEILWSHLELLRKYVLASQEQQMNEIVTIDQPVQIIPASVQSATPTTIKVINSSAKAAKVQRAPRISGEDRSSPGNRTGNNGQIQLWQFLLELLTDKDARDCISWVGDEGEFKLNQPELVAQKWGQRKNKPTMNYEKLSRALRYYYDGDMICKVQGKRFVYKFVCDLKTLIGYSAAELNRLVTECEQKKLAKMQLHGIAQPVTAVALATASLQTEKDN
The following applies: protein: recombinant; tags: N-terminal GST; dsDNA, one strand shown. The method, boiled down: as §1

In the next assay the target is T4, ERG (Homo sapiens, UniProt P11308 1-479).
T4 sequence: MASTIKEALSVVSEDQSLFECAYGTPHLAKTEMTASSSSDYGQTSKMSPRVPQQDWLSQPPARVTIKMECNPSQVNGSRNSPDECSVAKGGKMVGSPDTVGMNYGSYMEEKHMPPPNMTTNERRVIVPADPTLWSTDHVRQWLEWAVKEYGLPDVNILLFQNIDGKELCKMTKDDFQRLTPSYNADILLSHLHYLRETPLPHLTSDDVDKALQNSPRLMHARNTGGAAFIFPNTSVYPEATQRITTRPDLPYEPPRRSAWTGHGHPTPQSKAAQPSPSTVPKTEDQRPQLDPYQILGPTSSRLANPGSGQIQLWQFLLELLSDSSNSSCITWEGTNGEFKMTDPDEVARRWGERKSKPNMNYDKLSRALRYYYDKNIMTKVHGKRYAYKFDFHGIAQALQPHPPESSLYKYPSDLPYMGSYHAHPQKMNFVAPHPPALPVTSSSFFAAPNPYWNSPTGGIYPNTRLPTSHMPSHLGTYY
The following applies: protein: recombinant; tags: N-terminal GST; dsDNA, one strand shown. The method, boiled down:
as §1

Another assay addresses ELF1 (Homo sapiens, UniProt P32519 1-619). The following applies: protein: recombinant; tags: N-terminal GST; dsDNA, one strand shown. In outline:
as §1

The target of the next assay is T5, EHF (Homo sapiens, UniProt Q9NZC4 1-300).
T5 sequence: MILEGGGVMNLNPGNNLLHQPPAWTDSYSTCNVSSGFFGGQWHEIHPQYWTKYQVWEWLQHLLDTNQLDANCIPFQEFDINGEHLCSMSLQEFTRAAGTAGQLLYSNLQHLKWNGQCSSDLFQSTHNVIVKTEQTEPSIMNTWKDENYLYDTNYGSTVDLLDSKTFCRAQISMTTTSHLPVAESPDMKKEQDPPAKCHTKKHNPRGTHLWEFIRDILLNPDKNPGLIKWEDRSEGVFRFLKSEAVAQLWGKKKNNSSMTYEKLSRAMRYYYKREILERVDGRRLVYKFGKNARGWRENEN
The following applies: protein: recombinant; tags: N-terminal GST; dsDNA, one strand shown. The method, boiled down: as §1

Another assay deals with SPI1 (Homo sapiens, UniProt P17947 1-270). The note with it: protein: recombinant; tags: N-terminal GST; dsDNA, one strand shown. The method, boiled down:
as §1

Another assay addresses SPIB (Homo sapiens, UniProt Q01892 1-262). The following applies: protein: recombinant; tags: N-terminal GST; dsDNA, one strand shown. The method, boiled down:
as §1

The target in a further assay is T6, ELK3 (Homo sapiens, UniProt P41970 1-407).
T6 sequence: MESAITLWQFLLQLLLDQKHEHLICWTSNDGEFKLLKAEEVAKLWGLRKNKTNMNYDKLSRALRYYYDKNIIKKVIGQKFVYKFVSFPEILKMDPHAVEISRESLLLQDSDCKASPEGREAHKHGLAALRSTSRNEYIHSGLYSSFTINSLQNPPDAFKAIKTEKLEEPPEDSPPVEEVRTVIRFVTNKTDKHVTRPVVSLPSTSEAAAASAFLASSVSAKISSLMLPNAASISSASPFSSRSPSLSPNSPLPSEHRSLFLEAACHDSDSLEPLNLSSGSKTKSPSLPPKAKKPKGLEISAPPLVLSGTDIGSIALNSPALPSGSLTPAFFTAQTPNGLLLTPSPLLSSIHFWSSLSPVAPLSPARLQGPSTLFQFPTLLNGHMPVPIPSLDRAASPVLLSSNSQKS
The note with it: protein: recombinant; tags: N-terminal GST; dsDNA, one strand shown. In outline:
as §1

For the next assay, the target named is T7, FEV (Homo sapiens, UniProt Q99581 1-238).
T7 sequence: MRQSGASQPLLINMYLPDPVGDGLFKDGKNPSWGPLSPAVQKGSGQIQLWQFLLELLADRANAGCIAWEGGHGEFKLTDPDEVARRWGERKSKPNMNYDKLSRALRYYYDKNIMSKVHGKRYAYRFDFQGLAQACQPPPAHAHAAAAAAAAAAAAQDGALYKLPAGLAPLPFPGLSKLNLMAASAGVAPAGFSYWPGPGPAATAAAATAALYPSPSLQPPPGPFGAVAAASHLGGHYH
The note with it: protein: recombinant; tags: N-terminal GST; dsDNA, one strand shown. In outline:
as §1

The next assay deals with ETV5 (Homo sapiens, UniProt P41161 1-510). The note with it: protein: recombinant; tags: N-terminal GST; dsDNA, one strand shown. In outline:
as §1

The target of a further assay is HSF1 (Homo sapiens, UniProt Q00613 1-529). The note with it: protein: recombinant; tags: N-terminal GST; chain copies: 3; dsDNA, one strand shown. The method, boiled down:
as §1

A further assay has as its target T8, SPIC (Homo sapiens, UniProt Q8N5J4 1-248).
T8 sequence: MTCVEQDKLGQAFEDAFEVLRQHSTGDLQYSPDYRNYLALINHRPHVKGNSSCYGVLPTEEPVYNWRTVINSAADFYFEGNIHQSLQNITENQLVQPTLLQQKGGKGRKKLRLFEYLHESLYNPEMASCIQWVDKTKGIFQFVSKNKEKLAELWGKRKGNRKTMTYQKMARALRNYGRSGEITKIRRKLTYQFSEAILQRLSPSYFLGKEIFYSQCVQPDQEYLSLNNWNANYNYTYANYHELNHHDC
The following applies: protein: recombinant; tags: N-terminal GST; dsDNA, one strand shown. The method, boiled down:
as §1

The target in another assay is ELF4 (Homo sapiens, UniProt Q99607 1-663). The note with it: protein: recombinant; tags: N-terminal GST; dsDNA, one strand shown. The method, boiled down:
as §1

The target in the next assay is T9, ELK4 (Homo sapiens, UniProt P28324-2 1-405).
T9 sequence: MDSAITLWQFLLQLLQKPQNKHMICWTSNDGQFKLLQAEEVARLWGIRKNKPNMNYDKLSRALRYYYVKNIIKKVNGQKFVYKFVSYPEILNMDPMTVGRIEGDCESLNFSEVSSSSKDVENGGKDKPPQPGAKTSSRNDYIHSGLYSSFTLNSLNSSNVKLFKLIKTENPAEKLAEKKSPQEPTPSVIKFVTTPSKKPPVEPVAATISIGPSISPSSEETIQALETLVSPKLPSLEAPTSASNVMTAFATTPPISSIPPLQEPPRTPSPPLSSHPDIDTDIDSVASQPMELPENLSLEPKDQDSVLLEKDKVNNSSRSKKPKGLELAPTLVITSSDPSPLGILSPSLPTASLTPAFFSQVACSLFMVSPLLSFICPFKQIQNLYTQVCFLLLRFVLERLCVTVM
The following applies: protein: recombinant; tags: N-terminal GST; dsDNA, one strand shown. In outline: as §1

The next assay concerns the target T10, ETV2 (Homo sapiens, UniProt O00321 1-342).
T10 sequence: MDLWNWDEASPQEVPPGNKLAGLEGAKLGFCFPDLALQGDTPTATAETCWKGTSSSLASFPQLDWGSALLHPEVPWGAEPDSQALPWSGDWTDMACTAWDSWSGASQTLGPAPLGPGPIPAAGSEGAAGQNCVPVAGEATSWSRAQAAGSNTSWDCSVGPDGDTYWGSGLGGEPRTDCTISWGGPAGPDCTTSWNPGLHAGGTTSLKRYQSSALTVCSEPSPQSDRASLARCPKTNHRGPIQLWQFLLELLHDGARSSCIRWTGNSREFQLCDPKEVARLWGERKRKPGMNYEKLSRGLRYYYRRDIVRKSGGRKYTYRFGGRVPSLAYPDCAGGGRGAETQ
The note with it: protein: recombinant; tags: N-terminal GST; dsDNA, one strand shown. The method, boiled down:
as §1

Another assay deals with T11, ELF3 (Homo sapiens, UniProt P78545 1-371).
T11 sequence: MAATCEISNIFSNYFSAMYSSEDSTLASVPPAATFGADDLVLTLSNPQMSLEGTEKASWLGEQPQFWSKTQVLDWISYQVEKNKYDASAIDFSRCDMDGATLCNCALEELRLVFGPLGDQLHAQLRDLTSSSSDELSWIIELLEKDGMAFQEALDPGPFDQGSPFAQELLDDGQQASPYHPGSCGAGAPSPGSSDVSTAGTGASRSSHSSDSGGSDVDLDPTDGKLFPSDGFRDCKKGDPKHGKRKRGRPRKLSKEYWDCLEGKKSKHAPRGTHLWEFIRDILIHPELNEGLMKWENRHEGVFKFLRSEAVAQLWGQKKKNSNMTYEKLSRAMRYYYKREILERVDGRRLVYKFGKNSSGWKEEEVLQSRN
The note with it: protein: recombinant; tags: N-terminal GST; dsDNA, one strand shown. The method, boiled down: as §1

The target in a further assay is ETV1 (Homo sapiens, UniProt P50549 1-477). The note with it: protein: recombinant; tags: N-terminal GST; dsDNA, one strand shown. The method, boiled down: as §1
Sequence of ETV1 (P50549 whole entry): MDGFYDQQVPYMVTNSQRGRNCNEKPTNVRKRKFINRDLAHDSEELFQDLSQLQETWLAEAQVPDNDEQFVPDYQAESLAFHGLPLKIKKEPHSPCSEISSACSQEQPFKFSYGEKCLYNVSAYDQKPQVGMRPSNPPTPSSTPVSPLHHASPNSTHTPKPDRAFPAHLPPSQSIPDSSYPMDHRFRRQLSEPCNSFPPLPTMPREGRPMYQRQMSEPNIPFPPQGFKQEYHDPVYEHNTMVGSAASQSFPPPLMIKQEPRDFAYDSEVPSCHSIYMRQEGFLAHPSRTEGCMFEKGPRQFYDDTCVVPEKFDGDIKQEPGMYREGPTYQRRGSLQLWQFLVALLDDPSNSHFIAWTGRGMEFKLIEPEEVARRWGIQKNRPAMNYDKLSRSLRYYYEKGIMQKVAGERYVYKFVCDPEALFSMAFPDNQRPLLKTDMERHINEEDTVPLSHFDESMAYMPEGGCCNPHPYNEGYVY

Sequence of HSF1 (Q00613 whole entry): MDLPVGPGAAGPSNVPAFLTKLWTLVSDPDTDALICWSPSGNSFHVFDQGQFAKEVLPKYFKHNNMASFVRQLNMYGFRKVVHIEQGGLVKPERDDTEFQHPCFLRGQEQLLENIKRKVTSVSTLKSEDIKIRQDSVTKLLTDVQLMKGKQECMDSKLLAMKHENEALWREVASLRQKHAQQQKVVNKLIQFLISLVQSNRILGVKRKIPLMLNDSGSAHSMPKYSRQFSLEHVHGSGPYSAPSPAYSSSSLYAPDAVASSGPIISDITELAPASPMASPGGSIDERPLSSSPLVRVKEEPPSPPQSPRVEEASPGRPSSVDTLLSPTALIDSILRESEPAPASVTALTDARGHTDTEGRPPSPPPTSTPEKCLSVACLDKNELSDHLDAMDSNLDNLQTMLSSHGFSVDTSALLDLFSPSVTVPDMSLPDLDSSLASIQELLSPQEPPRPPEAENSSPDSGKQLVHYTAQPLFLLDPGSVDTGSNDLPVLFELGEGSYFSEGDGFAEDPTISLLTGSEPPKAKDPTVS
Sequence of ELF1 (P32519 whole entry): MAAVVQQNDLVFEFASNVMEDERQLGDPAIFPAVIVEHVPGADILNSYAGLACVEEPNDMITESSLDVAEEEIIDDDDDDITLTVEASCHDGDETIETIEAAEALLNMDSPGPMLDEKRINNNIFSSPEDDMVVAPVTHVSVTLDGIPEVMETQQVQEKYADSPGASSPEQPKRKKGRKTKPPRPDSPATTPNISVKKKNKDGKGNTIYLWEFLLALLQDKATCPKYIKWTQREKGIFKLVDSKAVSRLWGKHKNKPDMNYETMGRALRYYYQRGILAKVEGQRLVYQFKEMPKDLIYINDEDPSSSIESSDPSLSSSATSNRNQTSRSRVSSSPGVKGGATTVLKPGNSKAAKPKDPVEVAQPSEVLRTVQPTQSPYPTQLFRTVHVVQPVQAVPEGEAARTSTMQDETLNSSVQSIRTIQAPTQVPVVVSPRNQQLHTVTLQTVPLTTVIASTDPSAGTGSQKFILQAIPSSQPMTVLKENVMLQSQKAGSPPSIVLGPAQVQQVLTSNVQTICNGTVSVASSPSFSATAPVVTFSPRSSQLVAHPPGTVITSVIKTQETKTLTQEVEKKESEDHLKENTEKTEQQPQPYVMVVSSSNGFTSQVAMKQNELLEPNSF
Sequence of ELF4 (Q99607 whole entry): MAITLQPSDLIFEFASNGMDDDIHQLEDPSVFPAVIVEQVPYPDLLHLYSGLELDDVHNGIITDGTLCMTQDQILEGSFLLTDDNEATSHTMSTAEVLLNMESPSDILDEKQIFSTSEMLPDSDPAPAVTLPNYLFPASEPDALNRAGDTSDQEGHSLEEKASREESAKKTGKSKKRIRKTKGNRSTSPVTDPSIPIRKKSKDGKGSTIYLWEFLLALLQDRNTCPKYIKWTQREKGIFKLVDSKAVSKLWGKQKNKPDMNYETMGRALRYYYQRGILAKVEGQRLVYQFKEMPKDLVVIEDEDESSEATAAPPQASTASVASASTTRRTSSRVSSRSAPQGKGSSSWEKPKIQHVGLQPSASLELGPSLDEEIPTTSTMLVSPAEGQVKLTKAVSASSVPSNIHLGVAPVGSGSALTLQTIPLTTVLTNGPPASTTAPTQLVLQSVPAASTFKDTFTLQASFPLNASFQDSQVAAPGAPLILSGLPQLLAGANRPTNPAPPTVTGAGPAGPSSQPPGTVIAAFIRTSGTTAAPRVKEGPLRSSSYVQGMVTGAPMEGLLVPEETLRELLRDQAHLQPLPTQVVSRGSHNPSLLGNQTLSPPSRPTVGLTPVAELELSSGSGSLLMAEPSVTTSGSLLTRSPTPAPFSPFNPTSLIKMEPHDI
Sequence of ETV5 (P41161 whole entry): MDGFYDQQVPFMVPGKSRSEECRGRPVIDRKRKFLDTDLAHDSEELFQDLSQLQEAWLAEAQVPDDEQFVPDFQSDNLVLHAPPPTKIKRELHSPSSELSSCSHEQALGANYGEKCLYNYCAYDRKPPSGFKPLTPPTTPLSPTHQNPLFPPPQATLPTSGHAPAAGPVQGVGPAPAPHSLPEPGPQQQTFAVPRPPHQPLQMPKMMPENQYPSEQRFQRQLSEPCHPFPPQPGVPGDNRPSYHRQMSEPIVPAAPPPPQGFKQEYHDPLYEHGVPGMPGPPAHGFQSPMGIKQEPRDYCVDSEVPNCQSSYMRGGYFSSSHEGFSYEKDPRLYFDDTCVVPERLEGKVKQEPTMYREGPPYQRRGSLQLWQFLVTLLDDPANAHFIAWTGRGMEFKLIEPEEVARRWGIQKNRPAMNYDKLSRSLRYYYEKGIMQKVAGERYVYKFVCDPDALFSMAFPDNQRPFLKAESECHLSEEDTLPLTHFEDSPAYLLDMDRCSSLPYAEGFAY
Sequence of SPIB (Q01892 whole entry): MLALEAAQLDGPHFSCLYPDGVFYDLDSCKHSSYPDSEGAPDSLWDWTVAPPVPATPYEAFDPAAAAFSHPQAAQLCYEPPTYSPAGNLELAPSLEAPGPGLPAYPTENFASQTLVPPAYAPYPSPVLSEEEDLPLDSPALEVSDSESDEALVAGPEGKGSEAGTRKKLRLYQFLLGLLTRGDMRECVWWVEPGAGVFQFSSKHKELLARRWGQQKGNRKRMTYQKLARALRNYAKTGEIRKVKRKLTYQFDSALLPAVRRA

In the case of GCAACT, the binding signal with FLI1 is 1.22 fold enrichment (6-mer frequency, TF over GST control); with ELK1, 1.19 fold enrichment (6-mer frequency, TF over GST control); in the assay with GABPA, 1.19 fold enrichment (6-mer frequency, TF over GST control); in the assay with ERG, 1.33 fold enrichment (6-mer frequency, TF over GST control); with ELF1, 1.29 fold enrichment (6-mer frequency, TF over GST control); with EHF, 1.2 fold enrichment (6-mer frequency, TF over GST control). Besides, the binding signal with SPI1 was 1.23 fold enrichment (6-mer frequency, TF over GST control); in the assay with SPIB, 1.22 fold enrichment (6-mer frequency, TF over GST control); in the assay with ELK3 it was 1.14 fold enrichment (6-mer frequency, TF over GST control); with FEV it was 1.27 fold enrichment (6-mer frequency, TF over GST control); with ETV5, 1.2 fold enrichment (6-mer frequency, TF over GST control); with HSF1, 1.05 fold enrichment (6-mer frequency, TF over GST control). Besides, the binding signal is 1.3 fold enrichment (6-mer frequency, TF over GST control) with SPIC; 1.2 fold enrichment (6-mer frequency, TF over GST control) with ELF4; 1.2 fold enrichment (6-mer frequency, TF over GST control) with ELK4; 1.04 fold enrichment (6-mer frequency, TF over GST control) with ETV2; 1.12 fold enrichment (6-mer frequency, TF over GST control) in the assay with ELF3; 1.25 fold enrichment (6-mer frequency, TF over GST control) in the assay with ETV1.
